Tau FP inhib: inhibitors of human tau fibril formation; P10636; K18 P301L tau heparin fibrillization, Alexa594 FP, 6 h; Potency, µM (highest dose often 57.7 µM), actives largely listed as inhibitors; actives 0.39% (n = 280,000); further: nearly all actives have a fitted effect of over 55% in size
Target sequence (P10636 561-689 P618L limits assumed): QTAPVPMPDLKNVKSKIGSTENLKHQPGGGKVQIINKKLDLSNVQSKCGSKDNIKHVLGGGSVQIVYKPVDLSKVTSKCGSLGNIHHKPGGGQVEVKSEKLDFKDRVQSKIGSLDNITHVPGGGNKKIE
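Human K18 P301L fragment (15 uM unlabeled plus 0.24 uM Alexa 594-labeled) in 100 mM sodium acetate pH 7 with compound, aggregation induced by 20 uM heparin for 6 hr at 37 C. ThT (30 uM) added for 1 hr, then Alexa 594 FP read.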
Sfp PPTase inh: Sfp phosphopantetheinyl transferase inhibition; Biochemical Sfp PPTase activity, qHTS; Q9F4F7; Potency, µM, usual class: inhibitors; actives 3.5% (n = 310,000);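 further: the enzyme is Sfp with the accession as filed and its product quenches rhodamine fluorescence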
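After 15 min at room temperature with compound, 15 nM Sfp received 5 uM rhodamine-CoA plus 12.5 uM BHQ-2-ybbR (50 mM Hepes pH 7.6, 10 mM MgCl2). Rate came from the fluorescence difference over 30 min, ex 525/em 598 nm.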
Tau fluor cs: counter-screen for tau fibril formation inhibitors. AID 1463. tau K18 P301L Alexa594 fluorescence, heparin fibrillization. actives 0.93% (n = 280,000). Potency, µM (doses to about 57.7 µM); further: nearly all actives have a fitted effect of over 55% in size
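Human K18 P301L tau (15 uM unlabeled plus 0.24 uM Alexa 594-labeled, final) in 100 mM sodium acetate pH 7 was mixed with compound and 20 uM heparin and incubated 6 hr at 37 C.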
FBPA coupling cs: coupling enzyme interference in Giardia aldolase counter-screen. activity change, negative = inhibition, % at 58.2 µM, hits read low. AID 2472. coupling enzyme system counterscreen, AmpLite Red fluorescence. actives 0.67% (n = 290,000); in the data active means activity change below about -30%
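Compounds tested against the coupling enzymes alone at 57.5 uM final; readout was AmpLite Red fluorescence (525/598 nm) after 20 min at RT.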
KDM4E inh: inhibitors of human JMJD2E histone demethylase; JMJD2E catalytic domain, FDH-coupled NADH fluorescence (FDH is formaldehyde dehydrogenase); Potency, µM (top dose mostly 57.1 µM), most hits filed as inhibitors; actives 1.6% (n = 230,000); AID 2147; active means well fitted inhibition curve with a large enough effect, not every such curve was filed as active; inconclusive means small, poorly fitted or top-dose-only effect, or another doubt; inactive means no such curve, though single readings can be large or run the other way; further: nearly all actives have a fitted effect of over 50% in size
Target sequence (B2RXH2 1-337 limits assumed): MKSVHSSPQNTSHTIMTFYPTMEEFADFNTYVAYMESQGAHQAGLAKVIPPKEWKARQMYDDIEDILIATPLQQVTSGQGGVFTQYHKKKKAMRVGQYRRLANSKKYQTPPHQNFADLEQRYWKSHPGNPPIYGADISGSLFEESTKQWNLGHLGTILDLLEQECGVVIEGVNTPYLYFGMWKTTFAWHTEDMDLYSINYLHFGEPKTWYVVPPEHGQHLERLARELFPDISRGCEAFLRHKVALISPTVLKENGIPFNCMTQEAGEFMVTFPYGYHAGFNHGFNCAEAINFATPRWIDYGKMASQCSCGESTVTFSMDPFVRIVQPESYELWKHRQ
Tau fibril ThT: inhibitors of human tau fibril formation, thioflavin T binding; P10636; Potency, µM (series often up to 57.4 µM), actives largely listed as inhibitors; actives 2.1% (n = 270,000); recombinant tau K18 P301L (four-repeat tau fragment), heparin-induced fibrillization, ThT fluorescence; further: nearly all actives have a fitted effect of over 55% in size
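K18 P301L tau (15 uM + 0.24 uM Alexa 594-tagged), heparin 20 uM, NaOAc pH 7, 6 h 37 C; ThT 30 uM, 1 h RT, ex 450/em 510 nm.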
Large screens that a line does not name were inactive; ! = a repeat was not active; [ ] = remark or other dose. Shown are actives, neighbours in structure and some others; about 5.3% of the full set was active somewhere. Unless noted, the call rests on the fitted dose curve; in most records, active means well fitted curve in the direction sought with a large enough effect; inconclusive means small, poorly fitted or top-dose-only effect, or another doubt; inactive means no such curve, though single readings can be large; an effect the other way counts as inactive or inconclusive.

COCCn1nnnc1C(c1cc2cc(C)ccc2[nH]c1=O)N1CCCCCC1 (centres undefined)	Tau FP inhib inconclusive, Sfp PPTase inh 50µM, KDM4E inh inconclusive, Tau fibril ThT inconclusive
CC(=O)C1=C(C)NC2(O)c3ccccc3C(=O)C12O (centres undefined)	none
Cn1sc(=O)n(Cc2ccccc2)c1=O	Sfp PPTase inh 0.14µM (no result: Tau FP inhib, Tau fluor cs, KDM4E inh, Tau fibril ThT)
COc1ccc(-c2cc3ncc(C(=O)c4cc([N+](=O)[O-])ccc4O)cn3n2)cc1	Tau fibril ThT 7.1µM (no result: Sfp PPTase inh, FBPA coupling cs, KDM4E inh)
COc1ccc(/C=N/NC(=S)Nc2c(C)n(C)n(-c3ccccc3)c2=O)cc1OC	Sfp PPTase inh 45µM
Cn1cccc1Cc1nnc(SCC(=O)Nc2nccs2)n1CCc1ccccc1	Sfp PPTase inh 79µM
COc1ccc(Nc2nc(Nc3ccc(OC)cc3OC)nc(N3CCOCC3)n2)c(OC)c1	Tau fluor cs 2.82µM[quencher], Tau fibril ThT inconclusive (no result: Sfp PPTase inh, FBPA coupling cs, KDM4E inh)
O=C(/C=C/c1ccc(Br)o1)NC(c1ccccc1)c1ccccc1	Sfp PPTase inh 20µM
CC(=O)Nc1ccc(NC(=O)C(C)OC(=O)/C=C/c2cccs2)cc1 (centres undefined)	none
CCOc1ccccc1N1CCN(S(=O)(=O)c2cc(C)ccc2OC)CC1	none
CCN(CC)S(=O)(=O)c1ccc(N/N=C/c2cc(OC)ccc2O)nc1	Tau FP inhib inconclusive, Tau fluor cs inconclusive, KDM4E inh 13µM, Tau fibril ThT inconclusive
CCC(=O)Nc1nnc(S(=O)(=O)N(C)Cc2ccccc2)s1	Tau FP inhib inconclusive (no result: Sfp PPTase inh, FBPA coupling cs, KDM4E inh)
Cc1cc(O)c2c(c1)C(=O)c1cccc(O)c1C2=O	KDM4E inh inconclusive, Tau fibril ThT inconclusive
COc1ccccc1N1CCN(C[C@@H](C(=O)NC(C)(C)C)c2ccccc2)CC1	KDM4E inh inconclusive
COc1ccc(C(C2C(=O)CC(C)(C)CC2=O)C2C(=O)CC(C)(C)CC2=O)cc1	Sfp PPTase inh 25.1µM
CCCCS(=O)(=O)c1nc(-c2ccc(Br)cc2)cc(-c2ccccc2)c1C#N	none (no result: Sfp PPTase inh, FBPA coupling cs, KDM4E inh)
CCc1nnc(NC(=O)c2nc(S(=O)(=O)Cc3cccc(C)c3)ncc2Cl)s1	Tau FP inhib inconclusive, Sfp PPTase inh 56.2µM, Tau fibril ThT inconclusive (no result: KDM4E inh)
Cc1ccc(C(=O)O)cc1NC(=S)NC(=O)Cc1ccccc1	none
O=C(O)C1CSC(c2ccco2)N1 (centres undefined)	Sfp PPTase inh inconclusive, KDM4E inh inconclusive, Tau fibril ThT inconclusive
COc1ccc(-c2nc(Cn3c(SCc4ccc(C)cc4)nc4cccnc43)c(C)o2)cc1OC	Tau fibril ThT inconclusive (no result: Sfp PPTase inh, FBPA coupling cs, KDM4E inh)
CCOc1ccc(CC(=O)NCC(c2cccs2)S(=O)(=O)c2ccc(F)c(C)c2)cc1 (centres undefined)	none (no result: Sfp PPTase inh, FBPA coupling cs, KDM4E inh)
N#C/C(=N\Nc1ccc(S(=O)(=O)N2CCCCC2)cc1)C(N)=S	Sfp PPTase inh inconclusive, Tau fibril ThT 13µM
COc1ccc(NC(=O)CSc2nncc3ccccc23)cc1	none
CCOC(=O)c1c(C)[nH]c(C)c1S(=O)(=O)N(C)CC(=O)Nc1ccc(C)cc1Br	none (no result: Sfp PPTase inh, FBPA coupling cs, KDM4E inh)
C=CCSc1nc2sc3c(c2c(=O)n1CC)CCc1ccccc1-3	Tau FP inhib 16µM, Sfp PPTase inh 1.8µM, KDM4E inh inconclusive, Tau fibril ThT 11µM
Cc1cccc(NC(=S)N/C(=N/S(=O)(=O)c2ccccc2)c2ccccc2)c1	Sfp PPTase inh inconclusive
Oc1cccc(NC(=S)Nc2ccc(SC(F)F)cc2)c1	Tau fluor cs inconclusive
COc1ccc(C2=CC3=C(Br)C(=O)C(C)(O)C(=O)C3=CO2)cc1 (centres undefined)	Tau FP inhib inconclusive, Tau fluor cs inconclusive, Tau fibril ThT 17.8µM!
CC/C=C\C/C=C\C/C=C\C/C=C\C/C=C\C/C=C\CCC(=O)O	Tau FP inhib inconclusive, Sfp PPTase inh 79µM!, Tau fibril ThT 16µM!
O=C(NC(NC1CCS(=O)(=O)C1)C(=O)c1cccs1)c1ccccc1 (centres undefined)	none
CC(C)(O)C(=O)NNC(=S)Nc1cccc(C(F)(F)F)c1	none
Oc1ccc(CN2CCCc3ccccc32)c2cccnc12	KDM4E inh 8.91µM, Tau fibril ThT inconclusive
CCOc1ccc(S(=O)(=O)Nc2cc(SCC(=O)O)c(O)c3ccccc23)cc1	FBPA coupling cs -62 (no result: Tau FP inhib, Tau fluor cs, KDM4E inh, Tau fibril ThT)
O=C(CSc1n[nH]c(=O)[nH]c1=O)Nc1ccc2c(c1)C(=O)c1ccccc1C2=O	Tau fluor cs 13µM[quencher], Tau fibril ThT 10µM

Screens from PubChem BioAssay.
